From PubChem BioAssay
PTHR1 agonist = qHTS for PTHR1 Agonists: Primary Screen | Parathyroid hormone/parathyroid hormone-related peptide receptor (Homo sapiens), Q03431 | HEK293 GP2 PTHR1 cells, GloSensor cAMP luminescence, 1 h | Potency, µM (titrated, usually from 115 µM), inactives show at the highest dose activation, usual class: activators | 0.075% of 410,000 active; note: potency is the fitted concentration of half-maximal effect; nearly all actives have a fitted effect of over 55% in size
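HEK-293-derived GP2 cells expressing PTHR1 and a GloSensor cAMP reporter, 3,000/well, plated overnight, given luciferin plus IBMX (each 0.5 mM as added) for 1 h at 37 °C, then compound for 1 h at 37 °C. Luminescence was read after 15 min at room temperature.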
Integrin act MD = qHTS for Activators of Integrin-Mediated Alleviation for Muscular Dystrophy; 0.064% of 350,000 active; alpha7betagal myoblasts, beta-gal FDG fluorescence, 48 h; Potency, µM (titrated, usually from 38.3 µM), for inactives: at the top dose activation, actives largely listed as activators;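 note: potency is the fitted concentration of half-maximal effect; 100% = response of the positive control SU9516; nearly all actives have a fitted effect of over 60% in size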
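alpha7betagal+/- myoblasts (passage 13, 250/well) treated 48 h at 37C with compounds at 1:260 dilution of DMSO stock. Lysed, then beta-galactosidase activity read as FDG fluorescence (ex 480/em 540) after 30 min, with pre-read for autofluorescence.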
DRD3 agonist = qHTS of D3 Dopamine Receptor Agonist: qHTS; D(3) dopamine receptor (Homo sapiens), P35462; D3R DiscoveRx beta-arrestin cells, luminescence, 90 min; max activation, %; 0.58% of 410,000 active; in the data active = max activation above about 30%; note: 0% is about no effect
Target sequence (P35462 whole entry, looked up): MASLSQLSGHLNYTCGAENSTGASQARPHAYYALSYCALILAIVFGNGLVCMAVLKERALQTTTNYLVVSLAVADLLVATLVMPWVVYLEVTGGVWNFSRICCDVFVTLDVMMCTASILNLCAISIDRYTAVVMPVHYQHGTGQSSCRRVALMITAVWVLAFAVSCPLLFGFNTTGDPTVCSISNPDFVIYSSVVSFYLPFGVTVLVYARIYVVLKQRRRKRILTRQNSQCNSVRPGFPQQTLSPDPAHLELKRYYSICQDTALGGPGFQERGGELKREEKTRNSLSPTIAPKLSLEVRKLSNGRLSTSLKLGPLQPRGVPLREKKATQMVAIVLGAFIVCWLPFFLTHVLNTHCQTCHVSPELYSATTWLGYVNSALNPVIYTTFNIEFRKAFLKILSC
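Cells at 1500/well, incubated overnight, then treated with pinned compounds (dopamine as control) for 90 min at 37 degrees C. DiscoveRx reagent added for 30 - 60 minutes at room temperature; luminescence read.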
MBNL1 CUG block = qHTS Assay for Inhibitors of MBNL1-poly(CUG) RNA binding; Muscleblind-like protein 1 (Homo sapiens), Q9NR56; TR-FRET MBNL1-His/biotin-(CUG)12 binding, 665/545 ratio; Potency, µM (series often up to 57.5 µM), inactives show at the highest dose activity change, negative = inhibition, most hits filed as inhibitors; 0.036% of 280,000 active; active = well fitted inhibition curve with a large enough effect in the signal ratio, with a control signal flat, not every such curve was filed as active; inconclusive = small, poorly fitted or top-dose-only effect, or effect the other way, or a change in a side signal; inactive = no such curve, though single readings can be large or run the other way; the % refers to the signal ratio; note: potency is the fitted concentration of half-maximal effect; % is set by controls: 0 for no effect and ±100 for the full control effect
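Compounds (final 92 nM to 58 uM) are added to His-tagged MBNL1 and biotin-(CUG)12, then terbium anti-His antibody and streptavidin-XL665 (5 nM final). After 60 min at room temperature, the 665/545 nm ratio is read.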
DRD3 antagonist = qHTS of D3 Dopamine Receptor Antagonist: qHTS; D3R cells, DiscoveRx beta-arrestin luminescence, antagonist mode; active compounds read low; 2.5% of 360,000 active; max response, negative = inhibition, %; AID 652054, 2013; D(3) dopamine receptor (Homo sapiens), P35462; in the data active = max response below about -50%; inconclusive = no clear call, values can overlap the other calls; note: % is set by controls: 0 for no effect and ±100 for the full control effect
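Cells plated overnight at 1500 cells/well, then exposed to library compounds with dopamine controls for 90 minutes at 37 degrees C. DiscoveRx reagent added for 30–60 minutes at room temperature; luminescence read, quantitative HTS format.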
CBFb-RUNX1 inh = qHTS Assay for Compounds Blocking the Interaction Between CBF-beta and RUNX1 for the Treatment of Acute Myeloid Leukemia; 230,000 tested, under 10 active; AlphaScreen CBFb-His/RUNX1-biotin binding, biochemical; AID 1477, 2009; Potency, µM (titrated, usually from 59.8 µM), for the others: top-dose activity, negative = inhibition, actives largely listed as inhibitors; note: % of control where 0% means no effect
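AlphaScreen binding: CBFb-His and RUNX1-biotin (30 nM each) preincubated 20 min, compound added for 15 min, then nickel and streptavidin beads for 90 min, all at room temperature. Disruption of the interaction by any mechanism counts as activity.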
* hit, by the source's call; i = inactive; u = inconclusive; x = no result shown; ! = not confirmed by another sample; [ ] = remark or other dose. Rows were chosen to be rich in hits. Some 2.8% of all compounds tested hit in one or more screens of this group. Unless noted, calls come from the whole dose curve; as a rule, active = well fitted curve in the direction sought with a large enough effect; inconclusive = small, poorly fitted or top-dose-only effect, or another doubt; inactive = no such curve, though single readings can be large; an effect the other way counts as inactive or inconclusive.

SMILES | PTHR1 agonist | Integrin act MD | DRD3 agonist | MBNL1 CUG block | DRD3 antagonist | CBFb-RUNX1 inh
CCOc1ccc(S(=O)(=O)N2CCOCC2)cc1NC(=O)CN1C(=O)NC(CC)(c2ccccc2)C1=O (stereo not drawn) | -7% | 2% | 1 | -3% | 19 | x
C/C=C1\NC(=O)[C@H]2CSSCC/C=C/[C@H](CC(=O)N[C@H](C(C)C)C(=O)N2)OC(=O)C(C(C)C)NC1=O (stereo partly drawn) | x | x | -2 | x | x | x
CCOc1ccc(C(Nc2cccnc2)c2cc(Cl)c3cccnc3c2O)cc1 (stereo not drawn) | i | -65% | 8 | 34% | -58* | 16%
COc1ccc(N=Nc2nc(-c3ccccc3)c(-c3ccccc3)[nH]2)cc1 | i | -19% | -33 | x | u | x
COc1cc(CN2CCC(C(=O)N3CCN(c4ccccc4F)CC3)CC2)cc(OC)c1OC | -21%[57.5 µM] | -20% | -6 | -13% | -53* | -1%
CN(/N=C/c1cc([N+](=O)[O-])ccc1O)c1ccccc1 | -23% | 11% | -5 | u | -20 | 4%
CC1(C)CC(Cc2ccc(C(F)(F)F)cn2)N(C(=O)OC(C)(C)C)C1 (stereo not drawn) | 4% | x | -12 | x | -6 | x
COc1ccc(NC(=O)C2CCCN(C(=O)Nc3ccc(OC)cc3)C2)cc1 (stereo not drawn) | i | -13% | -6 | -12% | -23 | x
CCOc1ccc(S(=O)(=O)Nc2cccc(C(=O)NCC(c3ccccc3)N(C)C)c2)cc1 (stereo not drawn) | -3% | 19% | -17 | x | -68* | x
O=C(NCCN1CCN(c2ccccc2)CC1)Nc1ccc(Cl)cc1 | -18% | 4% | -24 | -6% | -55* | x
COc1ccc(NC(=O)c2cc(S(=O)(=O)NCCC3=CCCCC3)ccc2F)cc1 | -42% | x | 2 | x | x | x
Cc1ccc(Cl)c(OCCCN(C)Cc2ccccc2)c1 | -14% | -27% | -22 | -12% | u | u
CNC(=S)N/N=C1\C(=O)c2cccc3cccc1c23 | -24% | -57% | -7 | u | -55* | -9%
O=C(Nc1cnc2ccccc2c1)N1CCOCC1 | -2%[57.5 µM] | -2% | -5 | 13% | -67* | 2%
COc1ccc(-c2cc3ccccc3n2CC(O)CN2CCC(C)CC2)cc1 (stereo not drawn) | 4% | -16% | -14 | -5% | -111* | -16%
CC(O)(c1ccccc1)c1nc(-c2cc3ccccc3o2)cs1 (stereo not drawn) | -75% | x | -11 | x | -58* | x
Cc1ccc(CNC(=O)C2CCC(=O)N2CCc2ccccc2)cc1 (stereo not drawn) | -1%[57.5 µM] | -12% | 17 | -5% | -57* | 2%
O=C(COC(=O)C1CCN(S(=O)(=O)c2ccccc2C(F)(F)F)CC1)NCc1ccc(F)cc1 | i | -52% | 257* | -5% | -18 | -1%
C#Cc1ccc(NC(=O)C2(C)CCN2C(=O)Cc2ccc(C(C)C)cc2)cc1 (stereo not drawn) | -48% | x | 4 | x | 11 | x
O=C1C=CC(=O)C(C2=C3C(=O)N(CCc4ccccc4)CC(=O)N3CCC2)=C1 | -38% | -45% | -1 | -2% | -72* | -22%
Cc1ccc(Cl)cc1N1CCN(S(=O)(=O)c2ccc3c(c2)CC(=O)N3C)CC1 | i | -4% | 69*! | -9% | -14 | x
CN(C)CC(c1ccccc1)c1ccccc1 | i | -3% | 14 | -11% | 7 | 3%
COc1cccc2c(SCC(=O)N/N=C/c3ccccc3)cc(C)nc12 | i | -21% | -1 | 30% | 5 | -2%
COc1ccc(N2CCN(C(=O)c3cnc(N4CCOCC4)c4ccccc34)CC2)cc1 | -37% | x | 9 | x | x | x
Cc1c(Cl)cccc1NC(=O)c1ccc2c(c1)nnn2C1CCCC1 | i | x | -19 | x | x | x
SMILES | PTHR1 agonist | Integrin act MD | DRD3 agonist | MBNL1 CUG block | DRD3 antagonist | CBFb-RUNX1 inh
COC(=O)c1c(NC(=O)/C=C/c2ccco2)sc2c1CCC2 | i | 2% | -7 | -6% | 14 | -1%
Cc1ccc2c(c1)N(CC(=O)N1CCCCCC1)C(=O)c1cccnc1O2 | i | -32% | 0 | -5% | 12 | x
Oc1ccccc1N1CCN(Cc2ncc(-c3ccccc3)o2)CC1 | -20% | -20% | -6 | 1% | -58* | x
O=c1[nH]c2ccc(Cl)cc2c(-c2ccccc2)c1CN1CCOCC1 | -8% | -47% | -18 | 10% | -58* | 3%
Nc1c(C(O)(C(F)(F)F)C(F)(F)F)cc(C(O)(C(F)(F)F)C(F)(F)F)c2ccccc12 | -20% | -54% | 0 | -4% | -83* | 15%
CCN(CC)c1ccc2nc3c(=O)n(C)c(=O)n(C)c3nc2c1 | i | x | -2 | x | x | x
NC(=O)N[C@@H](CCC(=O)O)C(=O)O | x | x | -7 | x | x | x
Cc1ccc(S(=O)(=O)Nc2cccc3ccc[n+](C)c23)cc1 | x | x | x | x | x | 1%
O=C(/C=C/c1ccc(Cl)cc1)c1ccc([N+](=O)[O-])o1 | -47% | -38% | -38 | x | -101* | x
CCCN(CCC)CCCOC(=O)c1ccc(Cl)cc1Cl | i | 0% | -30 | -5% | -69* | 1%
Cc1noc(C)c1C(=O)NCc1ccccc1F | i | 10% | -8 | -3% | 2 | 21%
CCCCNC(=O)c1sc(=S)n2c1[nH]c(=O)c1ccccc12 | -18%[57.5 µM] | 1% | 0 | -1% | -50* | 2%
CC1(C)CC[C@]2(C(=O)O)CC[C@]3(C)C(=CC[C@@H]4[C@@]5(C)CC[C@H](O[C@@H]6O[C@H](C(=O)O)[C@@H](O)[C@H](O[C@@H]7OC[C@H](O)[C@H](O)[C@H]7O)[C@H]6O)C(C)(C)[C@@H]5CC[C@]43C)[C@@H]2C1 | -7% | -45% | -22 | x | -63* | x
CC1(C)COC(c2cc3c(cc2Br)OCO3)OC1 | i | -21% | 3 | x | 18 | x
CCCCN(CC)CCNC(=O)c1cc2c(-c3ccccc3F)nn(C)c2s1 | i | -73% | -15 | -9% | -61* | x
